Screening data (PubChem BioAssay)
This is a sample that favours compounds with a hit; in the whole collection about 3.4% have one here.
MITF primary – MITF inhibitors, primary screen, biochemical, AlphaScreen, human; Microphthalmia-associated transcription factor (Homo sapiens), O75030; AlphaScreen MITF homodimerization, bead proximity signal; inhibition, % at 2.6 µM; hit rate 0.91% among 650,000; AID 1259374, 2018; in the data active = inhibition above about 50%;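 note: 0% = vehicle wells with protein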
Target sequence (O75030 whole entry, looked up): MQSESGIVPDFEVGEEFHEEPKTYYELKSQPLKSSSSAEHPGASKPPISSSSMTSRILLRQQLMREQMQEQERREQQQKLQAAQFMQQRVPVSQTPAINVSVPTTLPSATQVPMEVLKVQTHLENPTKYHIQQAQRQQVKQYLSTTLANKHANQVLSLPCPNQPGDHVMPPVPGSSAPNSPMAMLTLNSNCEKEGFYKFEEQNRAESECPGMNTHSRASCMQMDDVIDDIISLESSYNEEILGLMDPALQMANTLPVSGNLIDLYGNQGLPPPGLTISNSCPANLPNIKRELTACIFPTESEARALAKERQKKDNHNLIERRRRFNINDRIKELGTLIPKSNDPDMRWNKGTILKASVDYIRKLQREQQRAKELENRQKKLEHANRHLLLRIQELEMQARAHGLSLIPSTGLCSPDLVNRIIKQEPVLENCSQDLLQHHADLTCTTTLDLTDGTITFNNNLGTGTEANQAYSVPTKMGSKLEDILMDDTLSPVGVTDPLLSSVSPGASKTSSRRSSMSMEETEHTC
GPR151 activ – activators of human GPR151, primary screen, cell-based, PathHunter beta-arrestin, luminescence; G-protein coupled receptor 151 (Homo sapiens), Q8TDV0; hit rate 1% among 650,000; activation, % at 11.2 µM; PathHunter beta-arrestin GPR151 cells; AID 1508602, 2020; in the data active = activation above about 4.9%;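 note: 0% = median of compound wells and 100% = cells with positive control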
FBW7 act – FBW7 E3 ligase activators, primary screen, biochemical, AlphaScreen, human; AID 1259310, 2017; hit rate 0.13% among 650,000; F-box/WD repeat-containing protein 7 (Homo sapiens), Q969H0; normalized activity (activation), % at 26.1 µM; AlphaScreen FBW7–phospho-cyclin E peptide binding, activator screen; in the data active = normalized activity above about 1.9%;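 note: purified mutant Fbw7 with reduced substrate affinity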
TEAD-YAP inh – TEAD-YAP interaction inhibition, primary screen, TEAD-YAP interaction inhibitor project, luminescence, HEK-TIYL cells; TEAD-Gal4/YAP UAS-luciferase luminescence; AID 1259422, 2018; inhibition, % at 9.12 µM; hit rate 1.4% among 640,000; in the data active = inhibition above about 32%;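 note: 0% = median of test compound wells and 100% = reference inhibitor wells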
MITF confirm – MITF inhibitors, retest of hits, confirmation, biochemical, AlphaScreen, triplicate. shares compounds with MITF primary. AlphaScreen MITF homodimerization, biotin/His-MITF beads. inhibition, % at 2.6 µM. hit rate 16% among 4,700;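 active = inhibition above a cutoff derived from the DMSO control wells, cut at about 28% in these data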;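 note: 0% = MITF dimer wells with DMSO only; inhibitors lower the bead chemiluminescence by keeping MITF from dimerizing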
AS interf DR – AlphaScreen optical interference compounds, dose response, counter-screen, biochemical, HTS; shares compounds with MITF primary; AlphaScreen optical interference counterscreen, cell-free; IC50, µM; hit rate 6% among 480; AID 1259373, 2018; call rule not given here
AS interf ctr – AlphaScreen optical interference compounds, counter-screen for MITF inhibitor project, biochemical, triplicate; shares compounds with MITF primary; LysRS AlphaScreen counterscreen, signal interference; inhibition, % at 2.6 µM; hit rate 7.6% among 4,700;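 active = inhibition above a cutoff derived from the DMSO control wells, cut at about 30% in these data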
* marks the source's active call; other numbers are inactive results; . = not tested or not shown.

SMILES	MITF primary	GPR151 activ	FBW7 act	TEAD-YAP inh	MITF confirm	AS interf ctr	others
COCC(=O)NCCNc1nc2c(c(=O)n(C)c(=O)n2C)n1Cc1cc(C)ccc1C	77*	0	0	6	1	9
O=C(c1cccc2ccccc12)N1CCN(Cc2cccnc2)CC1	60*	0	0	-2	10	19
COc1cccc(CN2CCN(Cc3ccc(C)cc3)CC2)c1OC	76*	0	0	-4	-1	-2
Cc1ccnn1CCC(=O)NCCc1nc(-c2cccnc2)n[nH]1	10	-1	1	5	.	.
CCOC(=O)c1c(NC(=O)c2ccc(F)cc2)sc2c1CCN(C(=O)OCC)C2	-7	1	0	2	.	.
C/C(=N\NC(=O)c1cc(C(C)(C)C)[nH]n1)c1ccc(N)cc1	13	0	1	-1	.	.
Cc1cccc(CN2CCN(S(=O)(=O)c3ccccc3[N+](=O)[O-])CC2)c1	59*	0	0	5	45*	10	AS interf DR=>5.1
O=C1CCCC2=C1C(c1ccncc1)n1nnnc1N2 (configuration not stated)	-3	-1	0	8	.	.
Cc1cc(NC(=O)C(C)NCCCN(C)C)no1 (configuration not stated)	63*	1	0	-1	2	12
CCOC1(OCC)N=C(N)C2(C#N)C(c3ccc(OC)c(OC)c3)C12C#N (configuration not stated)	25	-1	0	9	.	.
CCOC(=O)C1=C(C)N=c2s/c(=C/c3ccc(-c4ccccc4C(=O)OC)o3)c(=O)n2C1c1cccs1 (configuration not stated)	1	-1	0	-7	.	.
CCOCCCNC(=O)C(=O)NCc1ccc(C)cc1	0	-2	1	-7	.	.
O=C(CC(NCc1ccccn1)C(=O)O)Nc1ccccc1Cl (configuration not stated)	104*	0	0	-2	89*	100*
CCOc1cccc2c1OC(c1ccc(OC)cc1)N1N=C(c3ccc(C)o3)CC21 (configuration not stated)	-4	-2	0	-12	.	.
O=C(CSc1cccc2cccnc12)N1CCCCC1	-8	0	0	-19	.	.
COc1ccc(CN2CCC(N3CC(C)OC(C)C3)CC2)cc1 (configuration not stated)	87*	-1	0	1	-4	0
COc1cccc(CN2CCN(C(=O)c3ccc(F)cc3)CC2)c1	60*	-2	0	7	52*	21	AS interf DR=>5.3
NC(=O)/C(=C\c1cccc([N+](=O)[O-])c1)NC(=O)c1ccc(Br)cc1	53*	-1	0	0	32*	-1	AS interf DR=>6.5
CC1=C(C(=O)N2CCOCC2)C(c2ccc(C)cc2C)NC(=O)N1 (configuration not stated)	-14	1	0	-1	.	.
O=C(NC1CCN(S(=O)(=O)c2ccccc2C(F)(F)F)CC1)c1ccco1	77*	0	0	1	7	10
CCOC(=O)c1c(NC(=O)C(C)Sc2nnc(CNC(=O)COc3ccccc3)n2-c2ccccc2OC)sc2c1CCCC2 (configuration not stated)	-2	2	0	-12	.	.
Clc1ccc(OCCN2CCNCC2)cc1	15	0	0	10	.	.
C=CCNC1CCN(c2ccc(NC(=O)c3ccc(OC)cc3)cc2)CC1	60*	0	0	-19	-1	-2
COc1ccc(C(=O)CN2CCN(S(=O)(=O)c3ccc(Br)cc3)CC2)cc1	6	1	0	4	.	.
C1=CCC(CN2CCN(C3CCCCCC3)CC2)CC1 (configuration not stated)	76*	2	0	4	-4	-7
SMILES	MITF primary	GPR151 activ	FBW7 act	TEAD-YAP inh	MITF confirm	AS interf ctr	others
CC1CCCC(NC(=O)CN(C)S(=O)(=O)c2cccc3cccnc23)C1C (configuration not stated)	64*	0	1	-4	10	10
COc1ccc(-c2csc(=Nc3ccccc3)n2CCCO)cc1OC	11	-1	0	5	.	.
CCCCc1ncc(CN2CCC3(CCC(CNC(=O)c4ccccc4)O3)CC2)[nH]1 (configuration not stated)	84*	3	0	-6	0	2
CC(=O)Nc1ccc(Nc2nc(-c3ccc(F)c(C)c3)cs2)cc1	13	1	0	-82	.	.
C=CCc1cc(C)ccc1OCCCNCCOC	58*	-1	0	-1	-11	-7
Cn1nc(-c2ccc(Cl)cc2)nc2c(=O)n(C)c(=O)nc1-2	14	-8	0	-48	.	.
COc1ccc(Cl)cc1C(=O)Nc1c2c(nn1C(C)(C)C)CS(=O)(=O)C2	4	1	0	-1	.	.
O=S(=O)(c1ccc(Cl)cc1)N1CCN(Cc2cccc(Br)c2)CC1	51*	1	0	6	11	8
O=c1oc2ccc3ccccc3c2cc1-c1nc(-c2ccc([N+](=O)[O-])cc2)n[nH]1	72*	1	0	5	7	13
N#CC1=C(N)OC2=C(C(=O)CC(c3ccccc3)C2)C1c1ccc([N+](=O)[O-])s1 (configuration not stated)	9	1	0	8	.	.
COCCNC(=O)CCC1CCN(C(=O)CCOc2ccccc2)CC1	-13	-1	0	-4	.	.
N#C/C(=C\c1c[nH]c2ccccc12)C(=O)N1CCc2ccccc2C1	-12	-1	0	-10	.	.
COc1nsc2cc([N+](=O)[O-])cc(Oc3ccccc3)c12	17	0	0	6	.	.
C=CCc1cc(OC)ccc1OCCCNCCOC	62*	0	0	1	-1	7
CCOc1ccc(C(=S)N2CCCC2)cc1	5	-1	0	1	.	.
COc1ccc(-c2nc3n(n2)C(c2cccs2)C(C(=O)Nc2cccnc2)=C(C)N3)cc1 (configuration not stated)	-13	-2	0	10	.	.
Cc1cc(C(=O)N=c2sc3cc4c(cc3n2C)OCCO4)no1	76*	0	0	-23	2	-6
c1ccc2c(CN3CCc4nncn4CC3)cccc2c1	7	0	0	11	.	.
c1ccc(-c2ccc(C3=NN(c4ccccc4)C(c4ccccc4)C3)cc2)cc1 (configuration not stated)	6	0	0	11	.	.
CC12CCC(C(=O)N(NC(=O)CCc3ccccc3)C1=O)C2(C)C (configuration not stated)	65*	3	0	12	-4	11
COc1cccc(CN2CCN(S(=O)(=O)c3ccccc3[N+](=O)[O-])CC2)c1OC	53*	1	0	-18	23	21
Cc1ccoc1C(=O)NCc1occc1C(=O)O	57*	-1	0	15	10	7
Cc1oc(C(=O)O)cc1CSCCSCc1cc(C(=O)O)oc1C	52*	1	-1	1	42*	16	AS interf DR=>6.5
